Among the test systems are SR leukemia; RPMI-8226 leukemia; OVCAR-8 ovarian; OVCAR-5 ovarian; SK-OV-3 ovarian; IGROV1 ovarian; OVCAR-3 ovarian; HS 578T breast; NCI/ADR-RES ovarian; T-47D breast; BT-549 breast; MDA-MB-435 melanoma; SW-620 colon; MCF7 breast; HCT-116 colon; HCC-2998 colon; KM12 colon; OVCAR-4 ovarian.
Common to all, as to experiment: NCI-60 one-dose screen, 48 h (100 = growth as untreated, 0 = no growth, -100 = all killed)
Conditions in all cases: 10 µM unless noted

The structures appear in SMILES notation. Compounds without any hit were thinned out: in the full panel of roughly 83,000, 20% have a hit.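 Negative percent growth values reflect cell death: -40 means 40% of the cells present at the start died, and -100 means all died.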 A number with no mark means an inactive call. The source made the active and inactive calls. Rule for the calls: active = growth percent below 10; inactive = the rest.

As for `CCCCCCCCCCCCNC(=O)[C@H]1CSC(c2cc3ccccc3s2)N1` (some centres not stated), the growth with SR leukemia is -34.6% (active); with RPMI-8226 leukemia it was 18.7%; in the assay with OVCAR-8 ovarian, -32.9% (active); in the assay on OVCAR-5 ovarian it was 20.5%; in the assay with SK-OV-3 ovarian it was -30.1% (active); with IGROV1 ovarian, -63.2% (active). In addition, the growth in the assay with OVCAR-3 ovarian is -61.3% (active); in the assay on HS 578T breast, -41.4% (active); in the assay on NCI/ADR-RES ovarian, -18.1% (active); in the assay with T-47D breast it was 52.5%; in the assay with BT-549 breast, -60.1% (active); in the assay on MDA-MB-435 melanoma it was -94.6% (active). For the same compound, the growth is 3.61% (active) with SW-620 colon; 42.4% in the assay with MCF7 breast; -80% (active) in the assay with HCT-116 colon; 61.4% in the assay on HCC-2998 colon; -50.7% (active) with KM12 colon.
As for `Cc1ccc(S(=O)(=O)/C(=C\c2ccc(Cl)cc2)C(=O)c2ccccc2)cc1`, the growth in the assay on SR leukemia was 105%; with RPMI-8226 leukemia, 103%; in the assay with OVCAR-8 ovarian, 107%; with OVCAR-5 ovarian, 114%; with SK-OV-3 ovarian it was 96.9%; in the assay on IGROV1 ovarian it was 109%. Moreover, the growth in the assay with OVCAR-3 ovarian was 119%; in the assay with HS 578T breast, 119%; in the assay with T-47D breast it was 95.3%; with BT-549 breast it was 102%; in the assay with MDA-MB-435 melanoma, 88.7%; in the assay on SW-620 colon, 106%. For the same compound, the growth in the assay on HCT-116 colon is 106%; with HCC-2998 colon, 107%; in the assay with KM12 colon, 111%.
`N=c1ccc2nc3ccc(N)cc3sc-2c1`: the growth in the assay on SR leukemia is 38.2%; with RPMI-8226 leukemia, 30%; in the assay on OVCAR-8 ovarian, 13.5%; with OVCAR-5 ovarian, 48.1%; in the assay with SK-OV-3 ovarian, 58.4%; with IGROV1 ovarian, 40.6%. In addition, the growth in the assay with OVCAR-3 ovarian is 0.418% (active); with HS 578T breast it was 51.9%; in the assay with NCI/ADR-RES ovarian it was 9.73% (active); with T-47D breast, 5.98% (active); in the assay with MDA-MB-435 melanoma, -56.6% (active); in the assay on SW-620 colon, 31.7%. Moreover, the growth was 14.6% with MCF7 breast, 1.01% (active) in the assay with HCT-116 colon, 53.2% with HCC-2998 colon and 18.1% in the assay with KM12 colon.
Turning to `O=C(NS(=O)(=O)c1ccc2ccccc2c1)n1cc(-c2ccncc2)c(-c2ccc(Cl)c(O)c2)n1`, the growth with SR leukemia is 61.8%; in the assay with RPMI-8226 leukemia, 60.2%; in the assay with OVCAR-8 ovarian, 72.5%; in the assay with OVCAR-5 ovarian it was 89.8%; in the assay on SK-OV-3 ovarian it was 81.8%; in the assay on IGROV1 ovarian, 60.2%. The growth in the assay with OVCAR-3 ovarian is 133%; with HS 578T breast it was 72.4%; in the assay on NCI/ADR-RES ovarian, 87.6%; in the assay on T-47D breast, 78.6%; with BT-549 breast, 100%; in the assay on MDA-MB-435 melanoma, 51.6%. In addition, the growth in the assay with SW-620 colon was 95.2%; in the assay on MCF7 breast, 114%; in the assay with HCT-116 colon it was 39.2%; with KM12 colon, 103%.
As for `C=C1CCC2C3(C)COC(c4c(OC)cccc4OC)OC3CCC2(C)C1C/C=C1/C(=O)OCC1O` (configuration not stated), the growth in the assay on SR leukemia is 34.7%; in the assay with RPMI-8226 leukemia, -53.5% (active); in the assay with OVCAR-8 ovarian, 29.5%; in the assay on OVCAR-5 ovarian it was 49.3%; in the assay with SK-OV-3 ovarian, 71.6%; in the assay on IGROV1 ovarian, 26.9%. Besides, the growth in the assay on NCI/ADR-RES ovarian was 30.9%; in the assay on T-47D breast it was 54%; in the assay on BT-549 breast it was 16.9%; with MDA-MB-435 melanoma it was 19.4%; in the assay with SW-620 colon it was 16.2%; in the assay on MCF7 breast it was 27.8%. The values for the growth with HCT-116 colon and with KM12 colon were 1.8% (active) and 9.36% (active), respectively.
Take `CC(C)CC1NC(C)(C)CO1` (configuration not stated): the growth is 124% in the assay on SR leukemia; 103% with RPMI-8226 leukemia; 105% in the assay with OVCAR-8 ovarian; 114% in the assay with OVCAR-5 ovarian; 110% in the assay with SK-OV-3 ovarian; 112% in the assay with IGROV1 ovarian. Moreover, the growth with OVCAR-3 ovarian is 106%; with HS 578T breast, 142%; in the assay with BT-549 breast it was 116%; in the assay with MDA-MB-435 melanoma, 113%; in the assay with SW-620 colon, 106%; in the assay with MCF7 breast it was 104%. The growth in the assay on HCT-116 colon was 114%; with HCC-2998 colon it was 102%; in the assay on KM12 colon, 110%.
On to `Cc1cc(C2(c3cc(C)c(O)cc3C)OS(=O)(=O)c3ccccc32)c(C)cc1O`, for which the growth was 95.3% in the assay on SR leukemia; 92.4% in the assay on RPMI-8226 leukemia; 103% with OVCAR-8 ovarian; 111% with OVCAR-5 ovarian; 101% with SK-OV-3 ovarian; 107% with IGROV1 ovarian. Also, the growth in the assay on OVCAR-3 ovarian was 107%; in the assay on HS 578T breast, 96.3%; in the assay with NCI/ADR-RES ovarian, 110%; with T-47D breast, 102%; with MDA-MB-435 melanoma, 116%; in the assay on SW-620 colon it was 106%. In addition, the growth in the assay on HCT-116 colon is 103%; in the assay with HCC-2998 colon it was 101%; in the assay with KM12 colon it was 106%.
As to `COc1ccc(CNCCCN2C(=O)c3ccc4c5c(ccc(c35)C2=O)C(=O)N(CCCNCCCCNCCCN)C4=O)c(OC)c1OC`, the growth with SR leukemia was 6.04% (active); in the assay on RPMI-8226 leukemia, 39.7%; with OVCAR-8 ovarian, 4.39% (active); in the assay with OVCAR-4 ovarian, -48.3% (active); with SK-OV-3 ovarian, 51.7%; in the assay with IGROV1 ovarian, -4.4% (active). In addition, the growth is 3.29% (active) with OVCAR-3 ovarian; 73.1% with HS 578T breast; 60.7% with NCI/ADR-RES ovarian; -44.4% (active) in the assay on T-47D breast; 60.4% in the assay on BT-549 breast; -39.1% (active) with MDA-MB-435 melanoma. In addition, the growth is 10.8% in the assay with SW-620 colon; -19.7% (active) in the assay with MCF7 breast; 6.94% (active) with HCT-116 colon; -3.52% (active) in the assay on HCC-2998 colon; 21.2% in the assay on KM12 colon.
`CCCCCCCCCCCC(=O)NCCC[N+](C)(C)CC(=O)[O-]`: the growth in the assay with SR leukemia is 68.8%; in the assay with RPMI-8226 leukemia it was 93.2%; in the assay with OVCAR-8 ovarian it was 96.9%; in the assay on OVCAR-5 ovarian, 90.2%; in the assay with SK-OV-3 ovarian, 103%; with IGROV1 ovarian, 76.7%. The growth in the assay with OVCAR-3 ovarian is 99.8%; in the assay with HS 578T breast, 105%; in the assay with NCI/ADR-RES ovarian, 102%; with T-47D breast, 92%; in the assay with BT-549 breast it was 85.5%; in the assay on MDA-MB-435 melanoma, 88.7%. Moreover, the growth in the assay on SW-620 colon was 109%; in the assay on MCF7 breast it was 99.8%; in the assay with HCT-116 colon, 89.9%; with HCC-2998 colon, 96%; in the assay with KM12 colon, 86.6%.
Take `CCN(CC)CCC(CNc1ccnc2cc(Cl)ccc12)c1ccccc1` (configuration not stated): the growth in the assay with SR leukemia is 20.5%; in the assay with RPMI-8226 leukemia, 59.3%; with OVCAR-8 ovarian it was 61.2%; in the assay with OVCAR-5 ovarian it was 87.9%; in the assay with SK-OV-3 ovarian it was 85.6%; in the assay on IGROV1 ovarian it was 80.2%. The growth in the assay on OVCAR-3 ovarian is 79.9%; with HS 578T breast it was 46.8%; in the assay with NCI/ADR-RES ovarian, 83.2%; in the assay on T-47D breast it was 71%; in the assay with MDA-MB-435 melanoma it was -2.6% (active); in the assay on SW-620 colon, 62.3%. The growth was 26.3% in the assay on MCF7 breast, 68.2% with HCC-2998 colon and 84.1% with KM12 colon.
